In ChEMBL document CHEMBL2218924, “A broad activity screen in support of a chemogenomic map for kinase signalling research and drug discovery” (Biochem J, 2013) one finds residual activity data, which are given here for seven compounds.

The target in assay [1] is Calcium/calmodulin-dependent protein kinase type 1 (Homo sapiens) (UniProt Q14012). To be noted: at 1 µM.
For assay [2] the target is unchanged. Conditions: at 10 µM.
Assay [3] concerns the target Calcium/calmodulin-dependent protein kinase type II subunit beta (Homo sapiens) (UniProt Q13554). Conditions: at 1 µM.
For assay [4] the target is unchanged. Conditions: at 10 µM.
In assay [5] the target is Calcium/calmodulin-dependent protein kinase type II subunit gamma (Homo sapiens) (UniProt Q13555). Conditions: at 1 µM.
Assay [6] shares this target. Conditions: at 10 µM.
Assay [7] deals with Calcium/calmodulin-dependent protein kinase type II subunit delta (Homo sapiens) (UniProt Q13557). Conditions: at 10 µM.
In assay [8] the target is T1, Calcium/calmodulin-dependent protein kinase type IV (Homo sapiens) (UniProt Q16566).
T1 sequence (whole entry): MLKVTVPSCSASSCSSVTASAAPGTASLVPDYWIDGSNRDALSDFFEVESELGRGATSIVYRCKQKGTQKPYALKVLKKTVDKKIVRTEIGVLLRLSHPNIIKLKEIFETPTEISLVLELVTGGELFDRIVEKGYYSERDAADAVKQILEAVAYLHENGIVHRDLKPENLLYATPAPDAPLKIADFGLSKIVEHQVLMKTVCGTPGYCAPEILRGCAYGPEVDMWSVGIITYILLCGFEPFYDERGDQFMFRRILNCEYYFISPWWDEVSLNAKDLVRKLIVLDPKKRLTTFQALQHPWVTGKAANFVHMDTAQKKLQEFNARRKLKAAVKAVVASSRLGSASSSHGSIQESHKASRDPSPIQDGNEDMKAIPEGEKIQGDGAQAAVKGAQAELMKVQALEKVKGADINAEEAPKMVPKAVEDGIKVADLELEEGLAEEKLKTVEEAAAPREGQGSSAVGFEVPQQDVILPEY
Conditions: at 10 µM.

Assay [9] deals with Death-associated protein kinase 1 (Homo sapiens) (UniProt P53355). To be noted: at 10 µM.
The target in assay [10] is Death-associated protein kinase 2 (Homo sapiens) (UniProt Q9UIK4). To be noted: at 1 µM.
Assay [11] deals with T2, Serine/threonine-protein kinase DCLK2 (Homo sapiens) (UniProt Q8N568).
T2 sequence (whole entry): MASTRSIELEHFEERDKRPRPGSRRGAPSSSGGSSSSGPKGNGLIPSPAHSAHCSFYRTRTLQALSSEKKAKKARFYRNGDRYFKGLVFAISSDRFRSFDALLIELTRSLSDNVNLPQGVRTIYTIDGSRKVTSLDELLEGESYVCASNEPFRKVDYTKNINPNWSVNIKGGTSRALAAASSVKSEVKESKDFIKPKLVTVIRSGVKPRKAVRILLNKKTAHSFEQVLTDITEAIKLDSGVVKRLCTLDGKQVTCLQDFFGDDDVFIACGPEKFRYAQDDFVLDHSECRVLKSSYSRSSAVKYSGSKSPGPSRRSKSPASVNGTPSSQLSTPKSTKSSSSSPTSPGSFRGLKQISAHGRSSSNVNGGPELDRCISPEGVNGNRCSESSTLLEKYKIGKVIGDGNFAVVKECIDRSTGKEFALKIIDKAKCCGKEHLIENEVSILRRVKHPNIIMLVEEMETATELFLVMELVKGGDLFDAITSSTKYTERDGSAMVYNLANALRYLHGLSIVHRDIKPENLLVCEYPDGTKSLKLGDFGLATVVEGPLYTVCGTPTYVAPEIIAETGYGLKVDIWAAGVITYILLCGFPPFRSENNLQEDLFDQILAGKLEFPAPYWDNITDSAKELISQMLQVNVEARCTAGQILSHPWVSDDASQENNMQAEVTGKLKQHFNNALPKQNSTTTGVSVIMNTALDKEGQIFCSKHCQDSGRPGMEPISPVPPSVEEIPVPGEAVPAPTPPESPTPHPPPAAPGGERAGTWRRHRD
To be noted: at 1 µM.

Assay [12] has as its target T2, Serine/threonine-protein kinase DCLK2 (Homo sapiens). Conditions: at 10 µM.
The target of assay [13] is T3, Discoidin domain-containing receptor 2 (Homo sapiens) (UniProt Q16832).
T3 sequence (whole entry): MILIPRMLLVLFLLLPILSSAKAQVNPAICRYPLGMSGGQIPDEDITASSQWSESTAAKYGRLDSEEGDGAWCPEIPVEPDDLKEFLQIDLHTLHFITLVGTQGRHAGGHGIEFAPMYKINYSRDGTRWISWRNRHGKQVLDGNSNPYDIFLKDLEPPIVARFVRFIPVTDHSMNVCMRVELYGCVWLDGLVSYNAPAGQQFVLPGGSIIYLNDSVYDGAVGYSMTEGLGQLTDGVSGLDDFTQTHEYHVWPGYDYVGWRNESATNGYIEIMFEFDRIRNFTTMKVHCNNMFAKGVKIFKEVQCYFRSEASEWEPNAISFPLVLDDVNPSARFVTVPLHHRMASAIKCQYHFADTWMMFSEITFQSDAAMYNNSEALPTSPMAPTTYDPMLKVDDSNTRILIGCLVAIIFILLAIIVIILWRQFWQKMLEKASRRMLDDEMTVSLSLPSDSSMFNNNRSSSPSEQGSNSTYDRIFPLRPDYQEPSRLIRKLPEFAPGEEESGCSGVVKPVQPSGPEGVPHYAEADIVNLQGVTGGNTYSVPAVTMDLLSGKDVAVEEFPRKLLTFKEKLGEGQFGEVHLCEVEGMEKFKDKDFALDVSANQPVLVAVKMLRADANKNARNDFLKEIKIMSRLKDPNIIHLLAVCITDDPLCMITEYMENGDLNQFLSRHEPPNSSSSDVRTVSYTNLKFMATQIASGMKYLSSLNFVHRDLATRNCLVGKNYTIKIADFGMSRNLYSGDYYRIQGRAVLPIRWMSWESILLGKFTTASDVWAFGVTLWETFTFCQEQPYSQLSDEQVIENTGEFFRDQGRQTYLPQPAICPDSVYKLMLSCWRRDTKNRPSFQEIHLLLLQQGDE
To be noted: at 10 µM.

For assay [14], the target named is T4, Myotonin-protein kinase (Homo sapiens) (UniProt Q09013).
T4 sequence (whole entry): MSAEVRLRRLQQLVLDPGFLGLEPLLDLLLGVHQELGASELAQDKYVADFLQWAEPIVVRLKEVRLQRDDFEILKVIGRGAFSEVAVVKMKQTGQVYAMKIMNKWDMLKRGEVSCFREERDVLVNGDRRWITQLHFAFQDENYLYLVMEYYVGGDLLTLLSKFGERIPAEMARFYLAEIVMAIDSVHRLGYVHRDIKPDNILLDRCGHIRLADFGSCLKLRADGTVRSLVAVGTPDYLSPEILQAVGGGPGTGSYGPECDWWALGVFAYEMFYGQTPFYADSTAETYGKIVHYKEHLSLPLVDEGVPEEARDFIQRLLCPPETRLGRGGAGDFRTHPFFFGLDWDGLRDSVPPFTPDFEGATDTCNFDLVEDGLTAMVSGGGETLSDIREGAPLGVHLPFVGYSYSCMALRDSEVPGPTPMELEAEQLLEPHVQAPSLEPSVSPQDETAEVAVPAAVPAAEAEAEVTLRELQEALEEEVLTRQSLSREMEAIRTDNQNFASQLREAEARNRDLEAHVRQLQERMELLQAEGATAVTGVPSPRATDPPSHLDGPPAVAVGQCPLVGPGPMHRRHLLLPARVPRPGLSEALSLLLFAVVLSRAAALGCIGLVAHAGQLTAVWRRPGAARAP
Conditions: at 1 µM.

The target of assay [15] is T4, Myotonin-protein kinase (Homo sapiens). To be noted: at 10 µM.
The target in assay [16] is T5, Serine/threonine-protein kinase 17A (Homo sapiens) (UniProt Q9UEE5).
T5 sequence (whole entry): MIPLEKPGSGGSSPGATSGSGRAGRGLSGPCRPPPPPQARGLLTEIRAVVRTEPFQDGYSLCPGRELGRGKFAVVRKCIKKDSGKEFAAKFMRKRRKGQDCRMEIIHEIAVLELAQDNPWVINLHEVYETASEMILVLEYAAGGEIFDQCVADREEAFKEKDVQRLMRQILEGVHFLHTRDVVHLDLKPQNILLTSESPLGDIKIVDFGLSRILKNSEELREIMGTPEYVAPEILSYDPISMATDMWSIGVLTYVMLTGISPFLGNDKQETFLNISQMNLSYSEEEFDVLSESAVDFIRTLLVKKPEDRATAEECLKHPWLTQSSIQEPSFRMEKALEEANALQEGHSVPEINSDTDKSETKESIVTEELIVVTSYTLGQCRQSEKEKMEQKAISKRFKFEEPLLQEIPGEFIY
Conditions: at 1 µM.

The target of assay [17] is Calcium/calmodulin-dependent protein kinase type II subunit delta (Homo sapiens) (UniProt Q13557). Conditions: at 1 µM.
Assay [18] addresses T1, Calcium/calmodulin-dependent protein kinase type IV (Homo sapiens). To be noted: at 1 µM.
Assay [19] addresses T3, Discoidin domain-containing receptor 2 (Homo sapiens). Conditions: at 1 µM.
The target of assay [20] is Death-associated protein kinase 2 (Homo sapiens) (UniProt Q9UIK4). Conditions: at 10 µM.

Chain of Calcium/calmodulin-dependent protein kinase type II subunit gamma (Homo sapiens) (Q13555 whole entry): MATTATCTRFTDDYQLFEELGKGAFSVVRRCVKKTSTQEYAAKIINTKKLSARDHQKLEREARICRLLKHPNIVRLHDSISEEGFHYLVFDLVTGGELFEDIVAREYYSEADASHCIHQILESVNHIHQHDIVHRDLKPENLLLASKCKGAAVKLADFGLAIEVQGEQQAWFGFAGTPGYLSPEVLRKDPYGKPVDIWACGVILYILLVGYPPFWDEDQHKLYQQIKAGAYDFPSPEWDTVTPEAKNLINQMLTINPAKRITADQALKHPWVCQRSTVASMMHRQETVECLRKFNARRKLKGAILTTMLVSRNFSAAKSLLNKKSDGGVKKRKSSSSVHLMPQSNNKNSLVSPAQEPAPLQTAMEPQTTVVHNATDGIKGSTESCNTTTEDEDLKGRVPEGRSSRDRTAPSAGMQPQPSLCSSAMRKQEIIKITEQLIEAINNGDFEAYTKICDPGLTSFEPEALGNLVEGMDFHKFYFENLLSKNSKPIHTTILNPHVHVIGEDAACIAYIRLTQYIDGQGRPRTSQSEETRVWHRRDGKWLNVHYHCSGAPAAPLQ
Chain of Death-associated protein kinase 2 (Homo sapiens) (Q9UIK4 whole entry, looked up): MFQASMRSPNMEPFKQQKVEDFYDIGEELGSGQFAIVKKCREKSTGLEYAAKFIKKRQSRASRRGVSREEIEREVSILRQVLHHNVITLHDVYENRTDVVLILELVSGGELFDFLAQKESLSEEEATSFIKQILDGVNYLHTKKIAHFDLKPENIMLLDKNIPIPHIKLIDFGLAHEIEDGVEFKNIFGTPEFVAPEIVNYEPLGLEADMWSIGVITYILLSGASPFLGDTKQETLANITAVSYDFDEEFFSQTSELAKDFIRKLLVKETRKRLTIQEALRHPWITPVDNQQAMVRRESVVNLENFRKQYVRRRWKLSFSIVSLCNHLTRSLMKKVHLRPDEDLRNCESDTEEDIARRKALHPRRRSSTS
Chain of Calcium/calmodulin-dependent protein kinase type 1 (Homo sapiens) (Q14012 whole entry, looked up): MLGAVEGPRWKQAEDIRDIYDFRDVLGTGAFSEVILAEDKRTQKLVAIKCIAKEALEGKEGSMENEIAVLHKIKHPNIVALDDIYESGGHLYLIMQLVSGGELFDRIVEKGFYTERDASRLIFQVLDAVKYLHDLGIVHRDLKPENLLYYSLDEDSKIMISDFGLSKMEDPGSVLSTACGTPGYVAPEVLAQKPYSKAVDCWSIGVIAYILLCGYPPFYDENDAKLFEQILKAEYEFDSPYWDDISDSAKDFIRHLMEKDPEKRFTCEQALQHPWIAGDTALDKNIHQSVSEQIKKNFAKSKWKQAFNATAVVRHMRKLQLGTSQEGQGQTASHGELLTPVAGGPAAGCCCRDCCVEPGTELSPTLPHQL
Chain of Calcium/calmodulin-dependent protein kinase type II subunit delta (Homo sapiens) (Q13557 whole entry): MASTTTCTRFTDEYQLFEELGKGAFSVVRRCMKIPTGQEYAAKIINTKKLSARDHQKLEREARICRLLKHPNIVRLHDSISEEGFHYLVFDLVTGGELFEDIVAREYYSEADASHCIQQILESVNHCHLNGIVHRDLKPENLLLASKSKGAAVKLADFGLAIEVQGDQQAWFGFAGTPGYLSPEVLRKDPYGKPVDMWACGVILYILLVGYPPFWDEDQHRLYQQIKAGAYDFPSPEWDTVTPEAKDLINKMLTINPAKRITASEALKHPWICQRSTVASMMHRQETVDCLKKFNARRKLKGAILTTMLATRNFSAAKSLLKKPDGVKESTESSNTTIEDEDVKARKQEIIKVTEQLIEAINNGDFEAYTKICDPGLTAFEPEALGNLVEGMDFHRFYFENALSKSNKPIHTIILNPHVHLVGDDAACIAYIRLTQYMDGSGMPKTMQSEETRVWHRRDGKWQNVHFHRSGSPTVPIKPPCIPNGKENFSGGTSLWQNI
Chain of Calcium/calmodulin-dependent protein kinase type II subunit beta (Homo sapiens) (Q13554 whole entry): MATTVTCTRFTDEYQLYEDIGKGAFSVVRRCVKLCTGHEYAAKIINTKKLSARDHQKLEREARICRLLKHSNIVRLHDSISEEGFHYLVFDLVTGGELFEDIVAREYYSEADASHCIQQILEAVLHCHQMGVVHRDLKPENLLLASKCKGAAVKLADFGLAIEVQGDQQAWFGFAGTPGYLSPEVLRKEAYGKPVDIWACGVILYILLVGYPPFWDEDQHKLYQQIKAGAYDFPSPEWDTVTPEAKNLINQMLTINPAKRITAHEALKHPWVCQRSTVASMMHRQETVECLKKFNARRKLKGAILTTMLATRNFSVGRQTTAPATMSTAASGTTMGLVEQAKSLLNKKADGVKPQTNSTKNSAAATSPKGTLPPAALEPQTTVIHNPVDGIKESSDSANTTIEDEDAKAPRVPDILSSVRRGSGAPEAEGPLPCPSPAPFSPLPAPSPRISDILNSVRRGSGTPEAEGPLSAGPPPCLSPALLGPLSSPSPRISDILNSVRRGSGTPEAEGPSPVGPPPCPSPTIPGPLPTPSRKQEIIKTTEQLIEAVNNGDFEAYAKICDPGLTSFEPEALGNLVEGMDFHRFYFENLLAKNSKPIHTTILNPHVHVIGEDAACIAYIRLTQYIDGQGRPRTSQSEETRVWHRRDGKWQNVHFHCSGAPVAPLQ
Chain of Death-associated protein kinase 1 (Homo sapiens) (P53355 whole entry, looked up): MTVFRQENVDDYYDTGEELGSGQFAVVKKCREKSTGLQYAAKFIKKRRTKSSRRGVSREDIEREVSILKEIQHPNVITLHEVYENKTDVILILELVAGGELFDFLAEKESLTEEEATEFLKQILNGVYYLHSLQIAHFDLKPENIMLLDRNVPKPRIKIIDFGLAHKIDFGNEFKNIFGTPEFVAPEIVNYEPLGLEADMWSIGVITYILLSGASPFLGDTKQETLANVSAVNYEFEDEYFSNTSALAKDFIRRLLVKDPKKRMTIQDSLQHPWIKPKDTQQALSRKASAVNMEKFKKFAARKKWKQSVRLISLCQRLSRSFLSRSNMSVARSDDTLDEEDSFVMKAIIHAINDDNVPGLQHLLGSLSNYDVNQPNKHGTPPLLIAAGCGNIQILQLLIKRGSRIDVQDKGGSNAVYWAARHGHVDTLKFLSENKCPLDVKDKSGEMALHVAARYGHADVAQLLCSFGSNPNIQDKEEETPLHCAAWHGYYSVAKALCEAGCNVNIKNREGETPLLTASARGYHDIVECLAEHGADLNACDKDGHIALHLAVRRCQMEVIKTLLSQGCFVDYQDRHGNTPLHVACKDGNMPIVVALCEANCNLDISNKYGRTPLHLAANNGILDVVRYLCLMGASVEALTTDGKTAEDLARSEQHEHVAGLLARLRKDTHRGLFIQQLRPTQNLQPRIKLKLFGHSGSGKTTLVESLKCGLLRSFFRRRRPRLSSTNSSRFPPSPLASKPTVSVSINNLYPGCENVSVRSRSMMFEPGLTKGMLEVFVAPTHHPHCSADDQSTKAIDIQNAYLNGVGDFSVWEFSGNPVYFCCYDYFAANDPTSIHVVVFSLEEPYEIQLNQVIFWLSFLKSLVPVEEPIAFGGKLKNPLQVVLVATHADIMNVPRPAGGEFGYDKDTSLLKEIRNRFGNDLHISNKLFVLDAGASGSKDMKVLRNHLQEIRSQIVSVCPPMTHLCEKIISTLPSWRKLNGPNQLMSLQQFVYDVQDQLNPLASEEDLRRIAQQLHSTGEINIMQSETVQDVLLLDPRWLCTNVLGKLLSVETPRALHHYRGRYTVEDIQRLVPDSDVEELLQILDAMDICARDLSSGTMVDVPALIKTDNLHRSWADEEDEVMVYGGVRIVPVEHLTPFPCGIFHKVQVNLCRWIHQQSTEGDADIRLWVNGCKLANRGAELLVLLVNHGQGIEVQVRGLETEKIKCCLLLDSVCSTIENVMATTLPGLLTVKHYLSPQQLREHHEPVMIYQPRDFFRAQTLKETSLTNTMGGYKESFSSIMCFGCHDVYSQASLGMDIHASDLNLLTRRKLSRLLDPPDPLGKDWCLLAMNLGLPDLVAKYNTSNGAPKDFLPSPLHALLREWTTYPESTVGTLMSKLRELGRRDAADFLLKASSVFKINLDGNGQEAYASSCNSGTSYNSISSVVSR

On to `c1ccc2c(-c3ccncc3)c[nH]c2c1`, for which the residual activity (usually the signal under treatment as a percentage of the control signal) in [1] was found to be 106%; in [2], 84%; in assay [3], 47%; in assay [4], 10%; in assay [5] it was 79%; in assay [6], 26%. Also, the residual activity in assay [7] came to 30%; in [8], 90%; in assay [9], 91%; in assay [10], 100%; in assay [11], 75%; in [12], 98%. In addition, the residual activity in [13] was 97%; in [14] it was 147%; in assay [15], 132%; in assay [16], 102%.

For the compound `O=C1Nc2ccc(Br)cc2/C1=C\c1cc2c([nH]1)CCCC2`, the residual activity in [1] worked out at 105%; in [3], 72%; in [4], 69%; in assay [5], 20%; in assay [6] it was 16%; in assay [17], 18%. For the same compound, the residual activity is 20% in assay [7]; 135% in assay [18]; 110% in assay [19]; 115% in assay [14]; 130% in [15]; 48% in [16].

For `CCN(CC)C(=O)c1ccc(Nc2nc(OCC3CCCCC3)c3nc[nH]c3n2)cc1`, the residual activity in assay [1] came to 70%; in assay [2], 19%; in [3], 98%; in assay [4], 51%; in assay [5] it was 102%; in assay [6], 51%. Also, the residual activity in assay [7] was 49%; in assay [18], 82%; in [8], 28%; in [9] it was 54%; in assay [10], 96%; in [20], 68%. The residual activity amounted to 99% in [12], 93% in assay [19], 66% in [13] and 23% in assay [16].

Take `O=C(Nc1cccc(Nc2cc(Nc3cccc(C(F)(F)F)c3)ncn2)c1)C1CC1`: the residual activity is 114% in assay [1]; 57% in assay [2]; 91% in assay [3]; 86% in assay [4]; 98% in [5]; 74% in assay [6]. The residual activity was found to be 97% in assay [17]; 67% in [7]; 116% in assay [18]; 94% in assay [8]; 100% in assay [9]; 91% in [10]. The residual activity came out at 91% in assay [20]; 92% in [11]; 109% in assay [12]; 81% in assay [19]; 94% in assay [13]; 100% in [14]. For the same compound, the results for the residual activity in assay [15] and in assay [16] were 106% and 81%, respectively.

For `COc1cc2ncnc(Nc3ccc(NC(=O)c4ccccc4)cc3)c2cc1OC`, the residual activity in [1] was found to be 99%; in assay [2], 41%; in assay [3], 102%; in [4], 94%; in assay [17], 108%; in [7], 91%. Further, the residual activity in [8] was 95%; in [9], 83%; in [10], 98%; in assay [20] it was 106%; in [11] it was 99%; in [12], 104%. Moreover, the residual activity in [13] turned out to be 89%; in [14], 110%; in assay [15] it was 145%; in assay [16], 75%.

With `c1ccc(-c2n[nH]c3c2oc2ccccc23)cc1`, the residual activity worked out at 115% in assay [1]; 136% in assay [2]; 87% in [3]; 36% in assay [4]; 81% in [5]; 25% in assay [6]. Besides, the residual activity in assay [17] was determined as 79%; in [7], 22%; in assay [8], 90%; in assay [9] it was 98%; in assay [11], 82%; in [12] it was 74%. The residual activity came to 146% in assay [14], 121% in assay [15] and 43% in assay [16].

As to `Nc1nc(Nc2ccc(S(N)(=O)=O)cc2)nn1C(=S)Nc1c(F)cccc1F`, the residual activity in [1] is 66%; in assay [2], 17%; in assay [3], 5%; in assay [4], -1%; in assay [5], 2%; in [6] it was 0%. Besides, the residual activity came to 0% in assay [17]; 0% in assay [7]; 84% in [10]; 43% in [20]; 13% in assay [11]; 2% in assay [12]. Also, the residual activity in assay [19] is 74%; in [13], 28%; in assay [14], 122%; in assay [15], 31%; in [16], 1%.
